Screening data: PubChem BioAssay, The Scripps Research Institute Molecular Screening Center
ASK1 primary = human ASK1 kinase inhibition, primary screen; Q99683; AlphaScreen MKK6 phosphorylation by ASK1, luminescence; inhibition, % at 7.44 µM; 0.99% of 22,000 active; AID 1159602; in the data active = inhibition above about 35%;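 also: 0% = median of compound wells and 100% = no enzyme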
ULK1 inh = inhibitors of human ULK1 kinase; O75385; 1.9% of 30,000 active; AID 1259251; inhibition, % at 5.96 µM; AlphaScreen Atg13 phosphorylation by ULK1, luminescence; in the data active = inhibition above about 43%;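 also: 0% = median of compound wells and 100% = no enzyme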
The depositor's hits bear a star; x = no result shown; ! = repeats disagree. This is a sample that favours compounds with a hit; in the whole collection about 2.4% have one here.

SMILES	ASK1 primary	ULK1 inh
O=C(Nc1ccc(N2CCOCC2)cc1)c1ccc2nc(NCc3ccc4c(c3)OCO4)sc2c1	-4	32
Cc1cc(NCc2cccc(C(F)(F)F)c2)nc(Nc2ccc(C(F)(F)F)cc2)n1	-9	-23
N#Cc1cc(-c2ccnc(Nc3ccc(-n4cnc(N5CCOCC5)n4)cc3)n2)ccc1N1CCC(O)CC1	-15	49*
Nc1cccc(-c2ncc(C(=O)NCCCN3CCCC3=O)s2)c1	-16	-5
O=C(NCc1nc2ccccc2[nH]1)c1ccc(-c2ccccc2)s1	3	0
Cc1ncn(-c2ccc(N(c3ncc4cccc(-c5cnn(C(C)C)c5)c4n3)C(C)C)cc2)n1	-3	92*
FC(F)(F)c1ccc(Cn2cnc3c(Nc4ccc5c(c4)OCO5)nc(Nc4ccc(C(F)(F)F)cc4)nc32)cc1	13	-8
CCOCC(=O)NCc1nnnn1-c1ccc(F)cc1	x	13
CCNc1nc(NCc2cccnc2)c2ncn(C3CCCCC3)c2n1	-7	12
Cc1ncn(-c2ccc(Nc3nccc(-c4ccc(C#N)c(N5CCCC(O)C5)c4)n3)cc2)n1 (centres undefined)	12	3
c1cc(Nc2cc(C3CC3)[nH]n2)cc(Nc2ccc(N3CCOCC3)cc2)n1	10	47*
Cn1cc(-c2cc(Nc3ccc(N4CCOCC4)cc3)ncc2Cl)cn1	-1	61*
O=C(CN1CCC2(CC1)NC(=O)N(Cc1ccccc1)C2=O)Nc1cccc(F)c1	x	-14
O=C(Nc1cccc(Nc2nccc(-c3ccc4nc(C5CC5)[nH]c(=O)c4c3)n2)c1)N1CCCC1	1	51*
Cc1nc(Nc2ccccc2)cc(-c2cncc(-c3ccc(F)cc3)c2)n1	x	-1
COc1ccc(CCNc2nc(Nc3ccc4ncccc4c3)ncc2C)cc1	-4	32
N#Cc1cc(-c2ccnc(Nc3ccc(CN4CCCCC4)cc3)n2)cc(N2CCOCC2)c1	16	71*
c1ccc(-n2cnc3c(NCCN4CCOCC4)nc(-c4csc5ccccc45)nc32)cc1	9	-48
CNC(=O)c1cc(F)c(F)cc1Nc1cc(Nc2ccc3c(c2)CC(=O)N3)ncc1C(F)(F)F	9	30
CCNc1ncc(C(=O)NC2CC2)s1	2	-2
CC(=O)c1cccc(-c2ncc(C)c(Nc3ccc(N4CCOCC4)cc3)n2)c1	15	19
Fc1cc(-c2nc(Nc3ccc(CN4CCCCC4)cc3)ncc2F)cc(N2CCOCC2)c1	10	44*
c1cc(-c2ccc3cnc(Nc4ccc(-n5cnc(N6CCOCC6)n5)cc4)nc3c2)ccn1	5	12
CC(O)c1ccc(Nc2nccc(-c3ccc(NS(C)(=O)=O)cc3)n2)cc1 (centres undefined)	-7	69*
c1ccc(OCCNc2nc(Nc3ccc(-n4ccnc4)cc3)nc3nc[nH]c23)cc1	-10	53*
SMILES	ASK1 primary	ULK1 inh
O=C1CCCN1CCCNc1nc(Nc2ccncc2)nc2c1ncn2-c1ccsc1	9	26
CCNc1nc(Nc2ccc(N3CCOCC3)cc2)c2cc(OC)c(OC)cc2n1	43*	7
Oc1c(Cl)cc(Cl)cc1Sc1cc(Cl)cc(Cl)c1O	x	84*
Cc1ccc(-c2cccc3cnc(Nc4ccc(C(=O)N5CCCC5)cc4)nc23)cn1	-14	63*
COc1cc(Nc2cc(C)nc(Nc3cccnc3)n2)cc(OC)c1OC	22	45*
O=C(NCc1nc2ccccc2[nH]1)c1cnc(Nc2cnccn2)s1	4	32
COc1cc(Nc2nc(Nc3cccc(N(C)C)c3)ncc2C)cc(OC)c1OC	21	63*
Cc1noc(C)c1-c1nc(Nc2ccc(N3CCOCC3)cc2)c2ncn(C3CCCCC3)c2n1	7	50*
Cc1nc(C)n(-c2ccc(Nc3nccc(-c4ccc5nc(C(C)C)[nH]c(=O)c5c4)n3)cc2)n1	34	13
c1ccc(OCCNc2nc(Nc3ccncc3)nc3nc[nH]c23)cc1	2	57*
FC(F)(F)c1ccc(Nc2nc(Nc3ccc(N4CCOCC4)cc3)c3ncn(-c4ccsc4)c3n2)cc1	17	-8
COc1cc(NC(=O)c2ccc(-c3ccc(N4CCOCC4)nc3)s2)cc(OC)c1OC	5	-27
NS(=O)(=O)c1ccc(-c2sc(NC(=O)C3COc4ccccc4O3)nc2-c2ccncc2)cc1 (centres undefined)	-4	-17
Cc1[nH]ncc1-c1cc(F)cc(-c2ccnc(Nc3ccc(-n4cnc(C(F)(F)F)n4)cc3)n2)c1	25	-2
Cc1cnc(Nc2ccc(-n3ccnc3)cc2)nc1N	-12	23
NC(=O)c1ccccc1Nc1nc(Nc2ccc(N3CCOCC3)c(Cl)c2)ncc1Cl	-88	80*
COc1ccc(CCNc2nc(-c3ccc(C(N)=O)cc3)ncc2C)cc1	7	0
Cn1cc(-c2cccc3nc(Nc4ccc(-n5cnc(N6CCOCC6)n5)cc4)ncc23)cn1	9	15
N#Cc1c(N)sc(=S)c2c1CCN(Cc1ccccc1)C2	x	75*
CNS(=O)(=O)c1ccccc1Nc1nc(Nc2ccc(N3CCOCC3)cc2OC)ncc1Br	-46	91*
O=C(O)c1ccc(NC2OCC(O)C(O)C2O)cc1 (centres undefined)	x	-3
COc1ccc(-c2cncc(C(=O)NCc3ccccc3)c2)cc1	-5	0
C[C@]12CCC(=O)C=C1CC[C@@H]1[C@@H]2CC[C@@]2(C)[C@H]1CC[C@@]21CCC(=O)O1	x	9
Cc1cnc(Nc2ccc(-n3ccnc3)cc2)nc1NC1CC1	9	52*
CN(C)CCSc1cc(-c2cn[nH]c2)ccc1NC(=O)[C@@H]1Cc2cc(F)ccc2CN1	-1	9
SMILES	ASK1 primary	ULK1 inh
O=C(Nc1ccccc1)Nc1cnn(-c2ccc3c(c2)C(Nc2ccc(N4CCOCC4)cc2)CCC3)c1 (centres undefined)	6	45*
O=C1[C@H]2CCCC[C@H]2C(=O)N1CCCCN1CCN(c2nsc3ccccc23)CC1	x	-3
Oc1ccc(CCNc2nc(Nc3cnccn3)nc3c2ncn3C2CCCCC2)cc1	-30	44*
CNC(=O)c1ccccc1Nc1cc(Nc2ccc(OC3CCN(C)CC3)cc2OC)ncc1C(F)(F)F	10	95*
c1ccc(Nc2nc(NCCOc3ccccc3)c3[nH]cnc3n2)cc1	7	28
CC(=O)Nc1ccc(NC(=O)c2csc(NCc3ccc4c(c3)OCO4)n2)cc1	1	24
O=C(CSc1nnc2n1CCN2c1ccccc1)Nc1ccccc1	x	-3
O=C(Nc1ccc(N2CCOCC2)cc1)c1cnc(NCCN2CCOCC2)s1	-1	0
COc1ccc(-c2ncn(-c3ccc(Nc4nccc(-c5cc(F)cc(N6CCN(C(C)C)CC6)c5)n4)cc3)n2)cn1	-5	12
CC(C)n1c(Nc2ccccc2)nc2c(NC3CCN(Cc4ccccc4)CC3)ncnc21	-12	-7
FC(F)(F)c1ccc(Cn2cnc3c(NCCN4CCOCC4)nc(Nc4ccc(C(F)(F)F)cc4)nc32)cc1	5	-36
CCCNc1nc(Nc2ccc(N3CCOCC3)cc2)nc2cc(OC)c(OC)cc12	30	9
CC(=O)Nc1ccc(Nc2nc(Nc3cnccn3)nc3c2ncn3C(C)C)cc1	8	61*
CNC(=O)c1cc(F)c(F)cc1Nc1cc(Nc2ccc(N3CCOCC3)cc2OC)ncc1C(F)(F)F	8	69*
CCN(CC)c1cc(-c2ccc(F)cc2)nc(C)n1	x	3
COc1cc2nc(Nc3ccc(N4CCOCC4)cc3)nc(Nc3ccc(NC(C)=O)cc3)c2cc1OC	31	4
COc1ccc(CCNC(=O)c2cnc(Nc3cccnc3)s2)cc1	-5	12
CC(=O)c1cccc(-c2nc(C(=O)Nc3ccc(Oc4ccccc4)cc3)cs2)c1	4	-3
Fc1cc(-c2ccnc(Nc3ccc(-n4cnc(N5CCOCC5)n4)cc3)n2)cc(N2CCOCC2)c1	24	5
Oc1ccc(CCNc2nc(Nc3ncccn3)nc3nc[nH]c23)cc1	-6	8
